LmPK inh: inhibitors of Leishmania mexicana pyruvate kinase; purified LmPK, Kinase-Glo ATP luminescence, 1 h; Potency, µM (top dose mostly 57.5 µM), hits mostly inhibitors; 290,000 tested, 0.37% active; AID 1721
Target sequence (Q27686 whole entry, looked up): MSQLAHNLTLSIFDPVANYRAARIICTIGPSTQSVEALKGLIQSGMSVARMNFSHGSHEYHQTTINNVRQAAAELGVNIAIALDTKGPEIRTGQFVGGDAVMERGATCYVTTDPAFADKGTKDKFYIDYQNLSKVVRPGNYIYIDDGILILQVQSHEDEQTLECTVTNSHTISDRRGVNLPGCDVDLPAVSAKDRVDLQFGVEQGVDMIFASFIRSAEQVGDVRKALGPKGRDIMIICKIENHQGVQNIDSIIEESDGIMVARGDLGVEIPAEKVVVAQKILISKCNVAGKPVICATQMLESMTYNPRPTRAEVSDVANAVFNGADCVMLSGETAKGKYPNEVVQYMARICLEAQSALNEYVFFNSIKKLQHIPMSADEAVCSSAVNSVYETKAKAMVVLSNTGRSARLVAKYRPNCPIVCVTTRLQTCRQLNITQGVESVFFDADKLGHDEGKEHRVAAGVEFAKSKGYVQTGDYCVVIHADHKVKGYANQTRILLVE
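qHTS format; LmPK 0.1 nM; substrates PEP 0.5 mM and ADP 0.1 mM. One-hour room-temperature incubation, then coupled luciferase luminescence; 0.5 nM enzyme wells mark activation.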
TbPYK inhibitor: T. brucei pyruvate kinase inhibition. Q57TT1. TbPYK enzyme, Kinase-Glo Plus ATP luminescence, 45 min. Potency, µM (top dose mostly 76.8 µM), usual class: inhibitors. 410,000 tested, 0.12% active. AID 624173; further: nearly all actives have a fitted effect of over 50% in size
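Luminescent Kinase-Glo Plus end-point after 45 min room-temperature reaction of T. brucei pyruvate kinase started with 130 uM ADP (final). Buffer TEA 50 mM pH 7.2 with KCl, MgCl2, BSA, Tween-20; titration-based qHTS with fitted concentration-effect curves.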
RE007 growth inh: less growth of the S. pombe RE007 Vpr strain | Potency, µM (titrated, usually from 92.2 µM), usual class: inhibitors | 360,000 tested, 0.21% active | S. pombe RE007 Vpr strain, BacTiter-Glo ATP luminescence, 24 h; active means well fitted falling curve with a large enough effect; inconclusive means small, poorly fitted or top-dose-only effect; inactive means no such curve, though single readings can be large or run the other way; further: nearly all actives have a fitted effect of over 50% in size
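Fission yeast RE007 carrying one integrated HIV-1 vpr copy, seeded at OD 0.01 in PMG+AL medium with 23 nL pinned compound. Grown 24 h at 30 degrees; viability read by BacTiter-Glo luminescence after 5 min.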
FBPA Giardia inh: blocks Giardia fructose-bisphosphate aldolase activity; A8B2U2; purified Giardia FBPA; Potency, µM (top dose mostly 59.6 µM), hits mostly inhibitors; 290,000 tested, 0.71% active; further: nearly all actives have a fitted effect of over 55% in size
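Giardia FBPA (40 nM reagent) was preincubated 10 min at RT with compound (up to 57.5 uM final), then substrate plus GAPDH/TPI/NAD/arsenate coupling system with diaphorase/resazurin was added; resorufin fluorescence (525/598 nm) was read after 20 min.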
Numbers stand for hits; n = inactive; u = inconclusive; x = not tested or not shown; ! = a repeat was not active; [ ] = another dose, or the depositor's remark. In the library only some 0.95% were active in any assay of this set; here they are far more common. Unless noted, the call rests on the fitted dose curve; in most records, active means well fitted curve in the direction sought with a large enough effect; inconclusive means small, poorly fitted or top-dose-only effect, or another doubt; inactive means no such curve, though single readings can be large; an effect the other way counts as inactive or inconclusive.

SMILES	LmPK inh	TbPYK inhibitor	RE007 growth inh	FBPA Giardia inh
Cc1ccc(OCC(=O)Nc2nnc(SCc3cc(=O)c4ccccc4[nH]3)s2)cc1	x	28µM	x	x
CC[C@@H](O)C(C[C@@H](C)N(C)C)(c1ccccc1)c1ccccc1	x	n	x	x
Cn1c(=O)[nH]c(=O)c2c1nc([N+](=O)[O-])n2Cc1ccccc1	n	n	n	14µM
CCCN(CCC)C1CC(=O)N(Cc2ccccc2)C1=O (stereo not given)	n	n	14µM	n
O=C(COC(=O)c1cccnc1Cl)c1ccc(OC(F)F)cc1	16µM	n	n	n
Cc1cccc(NC(=O)CSc2cn(CC(=O)N3CCCCCC3)c3ccccc23)c1	x	n	x	x
CCCc1ccc(C(=O)O/N=C(\N)c2ccccn2)cc1	16µM	u	u	n
COc1ccc(Cl)cc1NC(=O)c1sc(-n2nc(C)c(Cc3ccccc3)c2C)nc1C	x	n	x	x
NC(=O)c1ccccc1N/C=C/C(=O)c1cccs1	15.8µM	n	u	n
CCc1ccc(NC(=O)CSc2ccc(-c3sc(-c4ccccc4)nc3C)nn2)cc1	x	n	x	x
Cc1n[nH]c(=S)n1/N=C/c1ccc(-c2ccccc2[N+](=O)[O-])o1	n	7.9µM	n	n
CN(C)S(=O)(=O)c1ccc2c(c1)N(CC(=O)NCc1ccc(F)cc1)C(=O)CS2	x	n	x	x
O=[N+]([O-])c1cccc(Cn2cnc3c(=S)nc[nH]c32)c1	x	n	n	x
CN(C)c1ccc(NC(=S)c2ccccn2)cc1	4.47µM	u	u	u
O=[N+]([O-])c1ccc(/C=N/Nc2ncccc2[N+](=O)[O-])s1	x	n	n	x
CCCOc1ccc(C(F)(F)F)cc1NC(=O)CN1C(=O)C(=O)N(CC)C1=O	x	n	n	x
Cc1nn(-c2nc3ccccc3[nH]2)c(=O)c2ccccc12	7.1µM	u	6.3µM	n
CCOc1ccccc1NC(=O)CSc1cn(CC(=O)N2CCCCCC2)c2ccccc12	x	n	x	x
Cc1ccc(N)c(Cl)c1	x	x	x	n
O=C(NC(=S)Nc1ccccc1N1CCCC1)c1ccco1	n	n	n	14.1µM
CCc1ccccc1NC(=O)Cc1ccc(-n2c(C)nc3cccnc32)cc1	x	n[15.4 µM]	x	x
CC1=NOC2(C1)N(C)c1ccccc1C2(C)C (stereo not given)	n	n	n	n
O=C(OCC(=O)N1CCCC1=O)c1cc(Cl)ccc1O	x	n	16µM	x
CCOC(=O)c1cc(-c2ccccc2)n(CC(=O)Nc2ccc(CC)cc2)c1C	x	n	x	x
Cc1ccc(C(=O)N/C(=C\c2ccc(-c3ccccc3[N+](=O)[O-])o2)C(=O)NCCN(C)C)cc1	n	n	n	5.01µM
SMILES	LmPK inh	TbPYK inhibitor	RE007 growth inh	FBPA Giardia inh
Cc1ccc(NC(=S)NC(=O)c2c(-c3ccccc3Cl)noc2C)cc1	n	n	n	x
Cc1ccc2oc(Nc3nc(C)c(C)c(C)n3)nc2c1	n	n	n	n
O=C(Nc1nc2ccccc2s1)c1cnccn1	10µM	n	n	n
COCCCNC(=O)c1ccc2c3c(onc13)-c1ccccc1C2=O	n	n	n	0.89µM
O=C(CN1CCC(NC(=O)c2ccccc2F)CC1)Nc1ccc2c(c1)OCO2	n	n	n	n
COc1ccc(NC(=O)c2noc3c2CCC3)cc1	15.8µM	n	39.8µM	n
Cc1cccc(OCC(=O)OCc2cc(=O)n3nc(C4CCCCC4)sc3n2)c1	x	n	x	x
N=C(N)c1ccc(OCCCOc2ccc(C(=N)N)cc2Br)c(Br)c1	x	n	x	x
O=C1CCCN1CCC1CCN(C2CC(=O)N(c3ccc(F)cc3)C2=O)CC1 (stereo not given)	n	n	32µM	n
O=C(Cc1ccc(S(=O)(=O)N2CCOCC2)s1)Nc1nc2c(s1)CCCC2	n	n	n	16µM
C#C[C@]1(O)CC[C@@H]2[C@H]3CCC4=CC(=O)CC[C@H]4[C@H]3C(=C)C[C@@]21CC	x	n	x	x
COc1ccc(/C=C/c2nc(C#N)c(NC3CCCCC3)o2)cc1OC	x	n	x	x
Cc1ccc(S(=O)c2ccc([N+](=O)[O-])c3nonc23)cc1 (stereo not given)	x	6.3µM	u	x
CCc1ccc(C(=O)COC(=O)c2cccs2)cc1	16µM	n	x	n
CC(=O)NC1=NC(=O)/C(=C/c2cn(C(C)=O)nc2-c2ccccc2)S1	n	7.1µM	n	n
Brc1ccc(OCc2nc3ccccc3[nH]2)cc1	n	n	n	n
Cc1ccc(C(=O)Nc2ncc3c(Cl)cccc3n2)cc1	13µM	n	u	n
NC(=O)c1ccccc1N/C=C/C(=O)c1ccc(Cl)cc1Cl	15.8µM	n	n	n
Cc1ccc(/C(N)=N/OC(=O)c2cccs2)cc1	u	n	u	n
COc1ccc(-c2ccc(C(c3c(C)[nH][nH]c3=O)c3c(C)[nH][nH]c3=O)o2)c([N+](=O)[O-])c1	n	n	n	6.3µM
COc1ccc(CCNC(=O)c2ccc(CN3CCC(Cc4ccccc4)CC3)cc2)cc1	n	n	n	n
Cc1ccnc(Nc2nc3ccccc3o2)n1	22µM	u	n	n
[O-]/C(=C(\C(=S)Nc1cccc2ccccc12)[n+]1ccccc1)c1ccc(OC(F)F)cc1	n	n	n	22µM
O=C(/C=C/c1ccccc1Cl)c1cccnc1	n	n	u	n
N#Cc1ccc(/C=C/C(=O)c2cccnc2)cc1	n	u	45µM	n
SMILES	LmPK inh	TbPYK inhibitor	RE007 growth inh	FBPA Giardia inh
CC1=C(C(=O)Nc2ccc(C)cc2C)C(c2ccccc2C)n2ncnc2N1 (stereo not given)	x	n	x	x
Cc1[nH][nH]c(=O)c1C(c1ccc(-c2ccc(Cl)c(Cl)c2)o1)c1c(C)[nH][nH]c1=O	n	n	n	u
Cc1ccc(/C=C/C(=O)N2CCc3ccccc32)o1	u	20µM	n	n
O=C(/C=C/Nc1ccc(F)cc1)c1cccs1	x	n	n	x
Cc1cnc(C(=O)Nc2ccccc2F)cn1	18µM	n	n	n
S=c1[nH]nc(CSc2nc3ccccc3s2)n1C1CCCCC1	11µM	u	n	n
Cc1c(N=Nc2c(O)n(C)c(=O)n(C)c2=O)c(=O)n(-c2ccccc2)n1C	n	n	n	n
O=C1CC(N2CCOCC2)C(=O)N1c1cc(Cl)cc(Cl)c1 (stereo not given)	n	n	11µM	n
COc1cccc(N=CC2=C(O)CCCC2=O)c1	n	n	40µM	n
CC1=C(C(=O)Nc2ccc(C)cc2C)C(c2ccccc2F)n2nc(SCC(=O)c3ccc(C)cc3)nc2N1 (stereo not given)	x	n	x	x
CCN1C(=O)/C(=C2/C=Cc3cc(C)ccc3N2CC)N(C)C1=S	14µM	u	n	n
Cc1ccc(C(=O)N/N=C/c2ccc(-c3ccccc3[N+](=O)[O-])o2)cn1	n	n	n	u
CCOC(=O)c1nn(-c2ccccc2)cc1O	n	n	n	n
CCCCCCCCCCCCCCOc1ccc(C(=O)O)o1	x	x	x	n

Screening results as filed in PubChem.
